{"source": "PubChem BioAssay (NCATS)", "note": "Records with an inconclusive call do not appear. A number with no mark means an inactive call. Active and inactive are the calls of the source. Calls come from the whole dose curve; as a rule, active = well fitted cell-killing curve with a large enough effect; inconclusive = small, poorly fitted or top-dose-only effect; inactive = flat fitted curve, though single readings scatter. Potency is the fitted concentration of half-maximal effect.", "data": [{"assay": "Cell Viability - LYMP2-011 (AID 969); note: nearly all actives have a fitted effect of over 60% in size;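 for viability change, negative = cytotoxic: 0% = DMSO only and full inhibition = 92 µM tetraoctylammonium bromide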", "conditions": "LYMP2-011 lymphoblastoid cells viability; series mostly up to 92.2 µM; viability change, negative = cytotoxic: at the top concentration", "source_text": "NIH Chemical Genomics Center [NCGC]\nNIH Molecular Libraries Screening Centers Network [MLSCN]\nNational Institutes of Environmental Health Sciences [NIEHS]\nNational Toxicology Program [NTP]\nWe have developed a 1536-well cell-based assay for quantitative high throughput screening (qHTS) against a number of cell lines to determine in vitro cytotoxicity of small molecules. This particular assay uses a human lymphoblastoid cell line (LYMP2-011) purchased from Coriell Institute for Medical Research.\nNCGC Assay Protocol Summary:\nThe CellTiter-Glo luminescent cell viability assay (Promega) is a homogeneous method to measure the number of viable cells in culture. The end point readout of this assay is based on quantitation of intracellular ATP, an indicator of metabolic activity, using the luciferase reaction. Luciferase catalyzes the oxidation of beetle Luciferin to oxyluciferin and light in the presence of ATP. The luminescent signal is proportional to amount of ATP present.\nUsing the CellTiter-Glo luminescent cell viability assay, the amount of cellular ATP was measured in the lymphoblastoid cell line with complete culture medium following compound treatment for 24 hours. The assay was performed in opaque white Kalypsys 1536-well plates. In the screen, tetraoctylammonium bromide was used as positive control. Library compounds were measured for their ability to cause acute toxicity in the cell line, as reflected by a decrease in intracellular ATP levels, in a concentration-dependent manner. […] AC50 values were determined from concentration-response data modeled with the standard Hill equation.\nqHTS protocol for CellTiter Glo lymphoblastoid cellular assay\n[Step] [Parameter] [Value] [Description]\n1. Reagent; 5 uL; 2500 lymphoblastoid cells/well\n2. Time; 5 hr; 37 C incubation\n4. Controls; 23 nL; Tetraoctylammonium bromide 6.4pM to 92 uM\n5. Time; 24 hr; 37 C incubation\n6. Reagent; 5 uL; CellTiter Glo reagent\n7. Time; 30 min; Room Temperature\n8. Detection; Luminescence; Viewlux plate reader\nKeywords: cell viability, cytotoxicity, lymphoblastoid cell line, luminescence, NTPHTS, NTPHTS_NCGC, NIEHS, DSSTox, MLSMR, MLSCN, NIH Roadmap, qHTS, NCGC", "units": {"viability change, negative = cytotoxic": "%"}, "values": [{"smiles": "CCC(Cl)[N+](=O)[O-]", "note": "(stereo not given)", "viability change, negative = cytotoxic": -1.65}, {"smiles": "C=CCc1cc(OC)c2c(c1)OCO2", "viability change, negative = cytotoxic": 2.43}, {"smiles": "O=P(OCCCl)(OCCCl)OCCCl", "viability change, negative = cytotoxic": 3.61}, {"smiles": "Brc1cccc(-c2ccccc2)c1", "viability change, negative = cytotoxic": 0.786}, {"smiles": "CN(C)c1ccc(N=Nc2ccccc2)cc1", "viability change, negative = cytotoxic": -15.1}, {"smiles": "BrCCc1ccccc1", "viability change, negative = cytotoxic": -1.82}, {"smiles": "Oc1c(Cl)c(Cl)cc(Cl)c1Cl", "viability change, negative = cytotoxic": -6.27}, {"smiles": "Nc1cc(Cl)cc(Cl)c1", "viability change, negative = cytotoxic": -1.68}, {"smiles": "Cc1ccc(OP(=O)(Oc2ccc(C)cc2)Oc2ccc(C)cc2)cc1", "viability change, negative = cytotoxic": 0.0834}, {"smiles": "N#CCc1ccccc1", "viability change, negative = cytotoxic": 2.66}, {"smiles": "Nn1cnnc1", "viability change, negative = cytotoxic": 0.73}, {"smiles": "CCN(N=O)C(N)=O", "viability change, negative = cytotoxic": 1.26}, {"smiles": "Cc1cc(C)cc(OP(=O)(Oc2cc(C)cc(C)c2)Oc2cc(C)cc(C)c2)c1", "viability change, negative = cytotoxic": -14.6}, {"smiles": "Oc1cccc(Cl)c1", "viability change, negative = cytotoxic": 0.623}, {"smiles": "Oc1cc(Cl)ccc1Cl", "viability change, negative = cytotoxic": -0.827}, {"smiles": "Nc1c(Cl)cc([N+](=O)[O-])cc1Cl", "viability change, negative = cytotoxic": 3.25}, {"smiles": "COC(=O)Nc1nc2ccccc2[nH]1", "viability change, negative = cytotoxic": -22}, {"smiles": "O=C(Cc1ccccc1)OCc1ccccc1", "viability change, negative = cytotoxic": -1.44}, {"smiles": "c1ccc(C2CO2)cc1", "note": "(stereo not given)", "viability change, negative = cytotoxic": 1.46}, {"smiles": "CC1CC(=O)O1", "note": "(stereo not given)", "viability change, negative = cytotoxic": -1.68}, {"smiles": "Nc1ccc(Cl)c(Cl)c1", "viability change, negative = cytotoxic": -5.46}, {"smiles": "O=[N+]([O-])c1cc(Cl)c(Cl)cc1Cl", "viability change, negative = cytotoxic": -0.348}, {"smiles": "c1ccc(NNc2ccccc2)cc1", "viability change, negative = cytotoxic": 4.78}, {"smiles": "CCC#N", "viability change, negative = cytotoxic": 0.947}, {"smiles": "CCOP(=O)(OCC)OCC", "viability change, negative = cytotoxic": 1.44}, {"smiles": "c1ccc2c(c1)CCNC2", "viability change, negative = cytotoxic": -2.29}, {"smiles": "ClC(Cl)C(Cl)Cl", "viability change, negative = cytotoxic": 0.627}, {"smiles": "CCOC(=O)CBr", "viability change, negative = cytotoxic": -10.3}, {"smiles": "C(CCOCC1CO1)COCC1CO1", "note": "(stereo not given)", "viability change, negative = cytotoxic": -26.1}, {"smiles": "CC(C)CC(C)N", "note": "(stereo not given)", "viability change, negative = cytotoxic": -11.4}, {"smiles": "O=C(O)CCl", "viability change, negative = cytotoxic": -8.55}, {"smiles": "C[N+](=O)[O-]", "viability change, negative = cytotoxic": 3.12}, {"smiles": "CCCBr", "viability change, negative = cytotoxic": -3.23}, {"smiles": "O=C(O)c1cc(Cl)ccc1Cl", "viability change, negative = cytotoxic": -0.0849}, {"smiles": "CCCCOC(=O)c1ccccc1N", "viability change, negative = cytotoxic": 4.46}, {"smiles": "Cc1ccc(N=C=O)cc1N=C=O", "viability change, negative = cytotoxic": 7.05}, {"smiles": "N#C/C=C/C#N", "Potency": "39.8 µM (active)"}, {"smiles": "Cl/C=C\\Cl", "viability change, negative = cytotoxic": -2.23}, {"smiles": "N#CC(Cl)(Cl)Cl", "viability change, negative = cytotoxic": 1.78}, {"smiles": "O=C(O)CBr", "viability change, negative = cytotoxic": -5.28}]}]}
